Source: PubChem BioAssay (several laboratories)
Mdm2 MdmX PPI = inhibitors of human Mdm2-MdmX association, primary screen, cell-based, luminescence, split luciferase, SaOS-2, uHTS; Protein Mdm4 (Homo sapiens) + E3 ubiquitin-protein ligase Mdm2 (Homo sapiens), …; SaOS-2 split-luciferase Mdm2/MdmX complementation; inhibition, % at 8 µM; actives 3% (n = 330,000); AID 485346, 2010;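 active = inhibition of at least 50% at 8 µM in the primary screen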
Beta cell apopt = inhibitors of cytokine-induced beta cell apoptosis, primary screen, luminescence. actives 0.8% (n = 300,000). INS-1E cytokine-induced death, ATP luminescence, 48 h; percent of positive-control rescue, neutral wells zero. protection from apoptosis, % (concentration not given with the values). AID 435005, 2010;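 active = Every replicate reaches about 75%, or at least half do and their mean reaches it too, limit read from the data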;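 also: 0% = cytokine-treated negative control wells and 100% = positive control rescue; higher means more ATP so stronger rescue from cytokine killing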
PAX8 inh HTS = inhibitors of PAX8-driven TPO luciferase reporter, primary screen, RMG-I cells, single concentration. inhibition, % at 12.6 µM. SteadyGlo, 24 h. actives 1.2% (n = 360,000). AID 652154, 2013;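 active = mean replicate inhibition at least 60% with every replicate also reaching 60%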;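 also: luciferase light reporting Pax8 driven TPO promoter activity; plate controls were median of neutral control wells for no effect and mitoxantrone controls for full effect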
Shn3 3UTR inh = reduction of Shn3 3'UTR firefly luciferase signal, primary screen, Schnurri-3 inhibitor project, cell-based, Clone20 osteoblasts, set 2; Clone20 osteoblast Shn3 3'UTR firefly luciferase, 24 h; inhibition, % at 12.5 µM; actives 0.52% (n = 360,000); AID 588674, 2011;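 active = mean inhibition of at least 75% with every replicate also reaching 75%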;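 also: 0% = median of neutral control wells and 100% = pilot-screen positive control compound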
CSC inhib = cancer stem cell viability inhibitors, primary screen, luminescence; actives 1.1% (n = 300,000); AID 2717, 2010; cancer stem cell-like cells viability; inhibition, % at 7.5 µM; in the data active = inhibition above about 75%; tested in HMLE shEcad cells
Gli-Sufu block = Gli-Sufu pathway antagonists, primary screen, luciferase luminescence, Sufu-KO-LIGHT cells, uHTS | Sufu-KO-LIGHT fibroblasts, Gli luciferase reporter luminescence | inhibition, % at 5 µM | actives 0.74% (n = 340,000) | AID 588413, 2011;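 active = inhibition above about 55%, limit read from the data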;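 also: 0% = DMSO-treated cells and 100% = wells with medium but no cells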
Mdm2-MdmX conf = Mdm2-MdmX complex disruptors, retested hits, confirmation, luminescence, single concentration; shares compounds with Mdm2 MdmX PPI; Mdm2-MdmX binding, luminescent assay; inhibition, % at 8 µM; actives 55% (n = 10,000); in the data active = inhibition above about 40%
Full FLuc ctr = full-length luciferase signal inhibition, confirmation, counter-screen for Mdm2/MdmX interaction inhibitor project, cell-based, single concentration, SaOS-2. shares compounds with Mdm2 MdmX PPI. SaOS-2 full-length luciferase counterscreen, luminescence. inhibition, % at 8 µM. actives 77% (n = 6,200);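 active = mean inhibition at 8 µM reaching about 37%, which flags the compound as non-specific, limit read from the data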;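 also: p53-null SaOS-2 cells with luciferase driven by a doxycycline-inducible promoter; compound on cells about two nights before reading with doxycycline added after day one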
Active calls of the source: *; ? = inconclusive; . = no result shown. Hits are enriched below; roughly 4% of the tested compounds scored in any of these assays.

SMILES | Mdm2 MdmX PPI | Beta cell apopt | PAX8 inh HTS | Shn3 3UTR inh | CSC inhib | Gli-Sufu block | Mdm2-MdmX conf | Full FLuc ctr
O=C(C1CCOCC1)N1[C@H](CO)[C@@H](c2ccccc2)C12CN(Cc1cccnc1)C2 | . | . | -8 | . | . | . | . | .
O=C(N/N=C/c1c[nH]c2ccccc12)C1CC1c1ccccc1 (stereo unspecified) | 17 | -9 | 43 | -5 | . | 6 | . | .
Cc1ccc(C)c(S(=O)(=O)Nc2ccc(O)cc2)c1 | 29 | -6 | . | 29 | -5 | 4 | . | .
C/C(=N\NC(=O)c1nnn(-c2nonc2N)c1CSc1ccc(C)cc1)c1ccco1 | 62* | 3 | -6 | 5 | 2 | -8 | 0 | .
CC(=O)Nc1sc(N/N=C\c2ccccc2)nc1-c1cccs1 | -3 | -2 | -12 | -34 | -14 | -19 | . | .
C[C@H](CO)N1C[C@H](C)[C@@H](CN(C)C(=O)Nc2ccc(C(F)(F)F)cc2)Oc2ccc(NC(=O)Cc3cn(C)c4ccccc34)cc2CC1=O | . | . | 15 | . | . | . | . | .
CN(C)C(=O)C[C@H]1C[C@@H]2c3cc(NC(=O)Nc4ccc(F)cc4)ccc3O[C@@H]2[C@@H](CO)O1 | . | . | 22 | . | . | . | . | .
CCOc1ccccc1OCCC(=O)N1CCN(S(=O)(=O)c2ccccc2[N+](=O)[O-])CC1 | 62* | -2 | 12 | 18 | . | 7 | 19 | .
COC(=O)COc1ccc(NC(=O)Cn2nc(-c3ccccc3)c3ccccc3c2=O)cc1 | 81* | -2 | 8 | -5 | 3 | -13 | 49* | 89*
O=C(C[C@@H]1C[C@H]2c3cc(NC(=O)CC4CC4)ccc3O[C@H]2[C@@H](CO)O1)NCC1CC1 | . | . | 2 | . | . | . | . | .
CC(=O)c1ccc(N2CCC(c3cc(-c4ccc(Cl)cc4Cl)n[nH]3)CC2)c([N+](=O)[O-])c1 | 52* | 20 | 39 | 72 | 118* | 12 | 37 | .
COc1ccc(NC(=O)c2nc[nH]c2C(=O)Nc2ccccc2C)cc1 | 58* | -8 | . | 6 | 62 | 3 | 54* | 48*
CSc1ccc(NC(=O)NCCCN2CCC(Cc3ccccc3)CC2)cc1 | 61* | 10 | 4 | -49 | 26 | 0 | 16 | .
Cc1nc(NCc2ccco2)c2c3c(sc2n1)CCC3 | 72* | -20 | . | -45 | 2 | -13 | 33 | .
Cc1ccc(S(=O)(=O)Nc2ccc3c(c2)C(=O)N([C@@H](C)CO)C[C@@H](C)[C@@H](CN(C)C)O3)cc1 | . | . | 2 | . | . | . | . | .
O=C(N/N=C/c1ccc([N+](=O)[O-])cc1)c1cc(-c2ccc3c(c2)OCO3)n[nH]1 | 34 | 6 | -27 | -7 | -11 | 0 | . | .
O=C(O)c1cccc(COc2ccc3c(c2)CCC3)c1 | 68* | -3 | 108* | 77 | 8 | -173 | 78* | 24
O=C(N[C@@H]1CC[C@@H](CCNC(=O)C2CCC2)O[C@H]1CO)c1ccccn1 | . | . | 9 | . | . | . | . | .
CC(=O)c1cccc(-c2ccnc3c2CC(C(=O)NCc2ccc(F)c(F)c2)O3)c1 (stereo unspecified) | . | . | ? | 20 | . | . | . | .
CSCCOC(=O)c1[nH]c2c(c1C)C(=O)CC(c1ccco1)C2 (stereo unspecified) | 34 | 20 | 47 | 78 | 55 | 35 | . | .
N/C(=N\OC(=O)c1cccc(Cn2cc(C(F)(F)F)ccc2=O)c1)c1ccccc1 | 68* | 113* | 6 | 23 | 9 | 0 | 24 | .
COc1ccc2nc(C)cc(SCC(=O)N/N=C/c3ccc(O)cc3O)c2c1 | 55* | 77* | 53 | 87* | 104* | -10 | 79* | 37*
